The sample as a whole holds a higher share of hits than the screen did.
HT1080 IDH1KD tx: qHTS for induction of synthetic lethality in tumor cells producing 2HG: qHTS for the HT-1080-IDH1KD cell line | Potency, µM (series often up to 46.1 µM), without a hit: at the highest dose activity, negative = toxicity, most hits filed as cytotoxic | actives 2% (n = 360,000) | HT-1080 IDH1 knockdown viability, ATP luminescence, 48 h | AID 686971, 2013;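 also: potency is read from the fitted curve at half-maximal effect; 0% = DMSO wells and -100% = cell-free medium wells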
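HT-1080-IDH1KD cells (IDH1 knocked down), 750/well in RPMI with 5% FBS, treated with compound 48 h at 37 degrees C. Viability by CellTiter-Glo luminescence, normalised to DMSO and no-cell wells; concentration-response curves classed.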
TDP1 cell noCPT: qHTS for Inhibitors of human tyrosyl-DNA phosphodiesterase 1 (TDP1): qHTS in cells in absence of CPT | DT40 Tdp1-/- hTDP1 cells, no CPT, ATP luminescence, 48 h | Potency, µM (top dose mostly 46.2 µM), for inactives: top-dose activity change, negative = growth inhibition, usual class: inhibitors | actives 15% (n = 420,000) | AID 686978, 2013; also: potency is read from the fitted curve at half-maximal effect; nearly all actives have a fitted effect of over 55% in size
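Camptothecin absent (DMSO only). Human TDP1-complemented DT40 knockout cells, 400 cells/well, 37 °C for minimum 48 hr; ATP measured via CellTiter-Glo, 30 min dark incubation, luminescence.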
HT1080NT lethal: qHTS for induction of synthetic lethality in tumor cells producing 2HG: qHTS for the HT-1080-NT fibrosarcoma cell line. HT-1080-NT fibrosarcoma viability, CellTiter-Glo ATP luminescence, 48 h. Potency, µM (top dose mostly 46.1 µM), without a hit: at the highest dose activity, negative = less viability, hits mostly cytotoxic. actives 1.6% (n = 360,000). AID 686970, 2013;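 also: NT is the 2HG producing partner of a matched IDH1 knockdown line; potency is read from the fitted curve at half-maximal effect; 0% = DMSO-treated cells and -100% = media-only wells without cells; nearly all actives have a fitted effect of over 55% in size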
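Viability of the 2HG-overproducing fibrosarcoma line after 48 hours of compound exposure at 37 degrees C was determined by luminescence with CellTiter-Glo, and concentration-effect curves were then fitted and categorized.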
IL1B secr inh: qHTS for Inhibitors of Inflammasome Signaling: IL-1-beta AlphaLISA Primary Screen; THP-1 LPS/ATP IL-1B secretion, AlphaLISA, 16 h; hits give low values; actives 4.7% (n = 360,000); AID 743279, 2014; activity change, % at 57.5 µM; in the data active = activity change below about -50%; inconclusive = mostly about -30% to -49%
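Secreted IL-1B measured by AlphaLISA bead assay after 16 h compound exposure of THP-1 cells; compounds (final up to 57.5 uM) added 1 h before LPS (250 ng/mL) and ATP (1.25 mM) stimulation; lower signal means less secretion.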
DT40 TDP1 CPT: qHTS for Inhibitors of human tyrosyl-DNA phosphodiesterase 1 (TDP1): qHTS in cells in presence of CPT; actives 12% (n = 420,000); Potency, µM (titrated, usually from 46.2 µM), for inactives: at the top dose activity change, negative = growth inhibition, usual class: inhibitors; AID 686979, 2013; chicken DT40 Tdp1-/-;hTDP1 cells + 20 nM CPT, ATP luminescence, 48 h; also: potency is read from the fitted curve at half-maximal effect; nearly all actives have a fitted effect of over 55% in size
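Cell growth measured by CellTiter-Glo luminescence after a minimum 48 h, 37 C compound exposure with 20 nM CPT in Tdp1-knockout DT40 cells stably expressing hTDP1, seeded 400/well; qHTS titration format.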
ALOX12 inh: Primary qHTS assay for inhibitors of human arachidonate 12S-lipoxygenase (ALOX12): Round 2 | Polyunsaturated fatty acid lipoxygenase ALOX12 (Homo sapiens), P18054 | purified 12hLO, xylenol orange hydroperoxide absorbance | Potency, µM (doses to about 108 µM), for inactives: at the highest dose activity change, negative = inhibition, most hits filed as inhibitors | actives 1.1% (n = 580,000) | AID 1671190, 2021; also: potency is read from the fitted curve at half-maximal effect
Target sequence (P18054 whole entry, looked up): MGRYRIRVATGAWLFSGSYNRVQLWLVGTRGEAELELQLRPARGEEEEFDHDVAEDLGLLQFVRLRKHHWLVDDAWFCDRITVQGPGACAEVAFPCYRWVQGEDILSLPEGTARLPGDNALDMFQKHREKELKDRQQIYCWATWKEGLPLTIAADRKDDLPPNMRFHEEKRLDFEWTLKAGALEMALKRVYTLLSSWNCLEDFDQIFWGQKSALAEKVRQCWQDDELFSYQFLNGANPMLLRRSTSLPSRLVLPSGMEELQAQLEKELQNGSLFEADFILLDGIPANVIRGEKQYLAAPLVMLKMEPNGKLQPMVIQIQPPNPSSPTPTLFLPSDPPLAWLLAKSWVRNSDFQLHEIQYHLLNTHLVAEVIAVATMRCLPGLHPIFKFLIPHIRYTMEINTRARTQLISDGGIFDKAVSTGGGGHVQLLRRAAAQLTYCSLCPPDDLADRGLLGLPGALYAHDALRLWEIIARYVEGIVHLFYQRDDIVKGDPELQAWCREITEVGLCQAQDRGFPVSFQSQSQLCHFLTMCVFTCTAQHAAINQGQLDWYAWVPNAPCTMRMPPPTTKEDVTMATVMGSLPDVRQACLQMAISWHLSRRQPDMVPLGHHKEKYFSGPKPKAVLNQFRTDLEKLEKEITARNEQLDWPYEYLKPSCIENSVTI
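Purified human 12hLO at 150 nM in 25 mM Hepes, 0.01% Triton X-100, pH 7.0, preincubated 15 min at room temperature with compound. Reaction started with 40 uM arachidonic acid, 30 min at room temperature. Hydroperoxide measured by Fe-xylenol orange, 573/405 nm absorbance ratio.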
Numbers without * were called inactive; ? = inconclusive; . = not tested or not shown; [ ] = another dose, or the depositor's remark. Unless noted, calls follow the shape of the dose curve; as a rule, active = well fitted curve in the direction sought with a large enough effect; inconclusive = small, poorly fitted or top-dose-only effect, or another doubt; inactive = no such curve, though single readings can be large; an effect the other way counts as inactive or inconclusive. Unless noted, % is scaled to controls: 0 for no effect and ±100 for the full control effect.

SMILES | HT1080 IDH1KD tx | TDP1 cell noCPT | HT1080NT lethal | IL1B secr inh | DT40 TDP1 CPT | ALOX12 inh
COc1ccc(C2=C(C)C(N3CCN(c4ccc(OC)cc4)CC3)=NS2(=O)=O)cc1 | . | -6% | . | . | -4% | -19%
CCOC(=O)C1(CCc2ccccc2)CCN(Cc2ccccn2)CC1 | ? | ? | -25% | 0 | -18% | -2%
C=CCOC(=O)C(=O)/C=C/c1ccc2c(c1)Cc1ccccc1-2 | 0% | ? | -6% | -14 | ? | 14µM*
CCCCCCOc1ccc(/C(N)=N/O)cc1 | -5% | 21µM* | 0% | 0 | 16µM* | 75%
CCCn1c(O)c(N=N)c2ccccc21 | -9% | -13% | -4% | 7 | -22% | 6%
O=C(Cc1ccc(O)cc1)N1CCOC2(CCN(C(=O)c3ccccc3)CC2)C1 | . | . | . | . | . | 11%[6.33 µM]
NC(=O)CC(NC(=O)c1ccccc1)c1ccc(N2CCN(c3ccc(F)cc3)CC2)c([N+](=O)[O-])c1 (stereo unspecified) | -6% | 8.2µM* | 5% | -12 | 18µM* | ?
CCN1CCN(CCCNC(=O)c2ccc3c(c2)sc2nc(-c4ccc(C)cc4)cn23)CC1 | . | 1.3µM* | . | . | 1.3µM* | ?
NS(=O)(=O)c1ccc(NC(=O)C2=C(c3ccccc3)SCCO2)cc1 | . | . | . | . | . | 0%
CCc1c(-c2ccc(OC)c(OC)c2)ncn1CCc1ccccc1OC | . | . | . | . | . | -13%
Oc1ccc(Cl)cc1CNC1CCCCC1 | -2% | ? | -5% | ? | -1% | ?
Cc1cccc(C(=O)NCCc2nc3ccccc3n2Cc2ccc(Cl)cc2)c1 | . | ? | . | . | 21µM* | -24%
O=C(N/N=C/c1cc(Cl)cc(Cl)c1O)c1ccncc1 | 3.7µM* | 15µM* | ? | 10 | 6.5µM* | -15%
COc1ccc(NC(=O)CSc2nc(Cl)nc3nc[nH]c23)cc1 | . | . | . | . | . | 8%
CCCCCCn1nc(C(=O)OCC(=O)N2c3ccccc3NC(=O)C2(C)C)c2ccccc2c1=O | . | . | . | . | . | 14%
C#CCCC(=O)N(Cc1cccc(C)c1)Cc1ccccc1OC | . | . | . | . | . | -1%
CC(C)N(Cc1ccccc1)C(=O)COC(=O)c1cc(S(=O)(=O)N(C)C)ccc1N1CCCC1 | 0% | 15µM* | -5% | -10 | 23µM* | -2%
CC(C)CCC(=O)N1CCc2nc(N3CCN(C)CC3)sc2C1 | . | . | . | . | . | 9%
CCCCn1nnnc1C(c1cc2ccccc2o1)N(Cc1ccccc1)Cc1ccccc1 (stereo unspecified) | 6% | 18µM* | -1% | 21 | ? | -17%
Oc1cccc(C=NCc2ccccc2)c1O | -15% | ? | -18% | 27 | ? | -36%
CCC1CN(C(=O)N2CCC(C(=O)NCc3cc(OC)ccc3OC)CC2)c2ccccc2O1 (stereo unspecified) | . | 18µM* | . | . | 18µM* | -12%
CCOC(=O)C(C)N1C(=O)S/C(=C/c2ccc3c(c2)n(C)c(=O)n3C)C1=O (stereo unspecified) | 4% | ? | 6% | -27 | ? | -4%
COC(=O)c1cc(-c2c(C)oc3cc(OC(C)=O)ccc3c2=O)c(C)o1 | . | . | . | . | . | -3%
CCOc1ccc(CCNC(=O)c2cnc(C)cn2)cc1OCC | 1% | 1% | 5% | 14 | -20% | .
COc1cc(C(=O)CC2(O)C(=O)N(Cc3ccccc3Cl)c3ccccc32)cc(OC)c1OC (stereo unspecified) | . | 5.2µM* | . | . | 5.8µM* | -7%
SMILES | HT1080 IDH1KD tx | TDP1 cell noCPT | HT1080NT lethal | IL1B secr inh | DT40 TDP1 CPT | ALOX12 inh
COc1ccc(CCN2C(=O)c3[nH]nc(-c4ccccc4O)c3C2c2ccccc2)cc1 (stereo unspecified) | . | 5.8µM* | . | . | 5.2µM* | 2%
CCOc1c(Br)cc(C(=O)N2CCN(c3ncccn3)CC2)cc1OC | . | . | . | . | . | 5%
CC(C)c1ccc(C2C3=C(COC3=O)Nc3cc4c(cc32)OCO4)cc1 (stereo unspecified) | 1.6µM* | 0.92µM* | 1.5µM* | 14 | 0.65µM* | 22%
CC(Cc1ccco1)NS(=O)(=O)N1CCOCC1 (stereo unspecified) | . | . | . | . | . | 4%
Cc1ccc(NC(=O)c2nc3ccccc3nc2Cl)c(C)c1 | . | . | . | . | . | 13%
CCN(c1ccccc1)S(=O)(=O)c1ccc(Oc2ccc(-n3ccnc3)cc2)nc1 | ? | 8.2µM* | ? | ? | 5.2µM* | 30%
Cc1ccc(OCCn2c(CN(C)C(=O)c3ccco3)nc3ccccc32)cc1 | . | . | . | . | . | -3%
CCCCNC(=O)c1cc2ccc(OC)cc2nc1C | . | . | . | . | . | -22%
COc1cccc(-c2cnc3c(NC=O)cc(-c4ccccc4Oc4ccccc4)cn23)c1 | ? | ? | ? | 11 | ? | -17%
CC1(C)CC(=O)C(C=Nc2ccc(N)cc2)=C(O)C1 | -4% | -2% | 0% | -25 | -15% | 0%
CC(=O)c1sc(-c2ccc(Cl)cc2)nc1C | 0% | 12% | -3% | 13 | -1% | 1%

Bioassay records from PubChem BioAssay.
